The source of these data is PubChem BioAssay AID2551 (National Center for Advancing Translational Sciences (NCATS), 2010).

Among all 310,000 compounds or so, about 17,000 (5.5%) were called active. Entries that show only a call come without a potency. Inconclusive results (about 11%) are left out. The call rests on the fitted dose curve; in most records, active means well fitted inhibition curve with a large enough effect; inconclusive means small, poorly fitted or top-dose-only effect, or effect the other way; inactive means no such curve, though single readings can be large or run the other way. This excerpt belongs to a sample that is enriched for actives.
Potency means the concentration at half of the fitted maximal effect.

Sequence of Nuclear receptor ROR-gamma (Mus musculus) (P51450 whole entry, looked up, the tested form may be a part): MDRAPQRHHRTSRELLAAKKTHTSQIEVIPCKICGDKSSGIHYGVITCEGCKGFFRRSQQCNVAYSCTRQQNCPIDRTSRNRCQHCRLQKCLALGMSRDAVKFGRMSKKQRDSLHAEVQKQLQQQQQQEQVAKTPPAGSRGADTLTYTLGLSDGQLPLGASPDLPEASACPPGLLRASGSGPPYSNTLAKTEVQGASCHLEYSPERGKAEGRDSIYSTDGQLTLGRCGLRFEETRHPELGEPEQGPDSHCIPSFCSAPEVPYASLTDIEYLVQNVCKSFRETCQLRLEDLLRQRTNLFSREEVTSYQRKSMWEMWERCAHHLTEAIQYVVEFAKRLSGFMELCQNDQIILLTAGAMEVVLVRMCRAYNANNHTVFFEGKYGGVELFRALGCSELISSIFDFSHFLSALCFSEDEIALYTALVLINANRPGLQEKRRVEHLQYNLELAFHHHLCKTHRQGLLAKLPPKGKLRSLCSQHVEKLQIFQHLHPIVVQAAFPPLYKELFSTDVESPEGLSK

The target of this experiment is Nuclear receptor ROR-gamma (Mus musculus) (UniProt P51450). Description: qHTS for inhibitors of ROR gamma transcriptional activity. Further: nearly all actives have a fitted effect of over 60% in size. The note with it: Drosophila S2 Gal4-RORgamma UAS-luciferase reporter, 20 h; series mostly up to 53.6 µM. In short, it runs like this:
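Stably transfected Drosophila Schneider cells are the test system, with ROR gamma fused to Gal4 and luciferase under UAS control; luminescence is read after 20 hr of 700 uM copper sulfate induction at ambient temperature.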
In the case of `CCN(CC)CCN(C(=O)c1ccc(S(=O)(=O)N2CCOCC2)cc1)c1nc2cc3c(cc2s1)OCCO3`, the Potency entry is “inactive”. As to `COc1cc(/C=C2\SC(=O)NC2=O)ccc1OCc1ccc(Cl)nc1`, the Potency entry is “inactive”.

As for `CC(C)c1ccc(/C=C2\NC(=O)NC2=O)cc1`, the Potency result is “inactive”. In the case of `CCC(C)(C)C1CCC(=NNC(=O)c2ccc(Br)o2)CC1` (stereo unspecified), the Potency is 11.2 µM (active). As to `CCOc1ccc2nc(/N=C/c3nc(-c4ccccc4)oc3O)sc2c1`, the activity change, negative = inhibition is -14.9% [at 10 µM] (inactive). On to `COC(=O)c1ccc2ccccc2c1OC1OC(CO)C(O)C(O)C1NC(C)=O` (stereo unspecified), for which the Potency result is “inactive”. On to `O=C(Nc1nnc(C2COc3ccccc3O2)o1)c1ccc(F)cc1` (stereo unspecified), for which the Potency was 0.562 µM (active). For `N#Cc1cccc(CS(=O)(=O)c2nnnn2-c2cc(C(F)(F)F)cc(C(F)(F)F)c2)c1`, the Potency entry is “inactive”. Same read-out and setting: the entry for `COc1ccc(C(=O)Nc2ccccc2C(=O)N2CCN(c3ccccc3)CC2)cc1` is “inactive”; for `O=C(CCc1ccccc1)NNC(=O)c1ccc(Br)cc1` it is “inactive”; for `CCOC(=O)c1c(-c2ccc(-c3ccccc3)cc2)csc1NC(=O)CCC(=O)O` it is “inactive”. Turning to `CCCNC(=O)c1cnc(-c2ccccc2)nc1-c1ccccc1`, the Potency entry is “inactive”. With `Cc1cc(-c2cccs2)nc(-n2cccc2)n1`, the Potency result is “inactive”. For `COc1ccc(O)c(C=Nc2cc(C)on2)c1`, the Potency entry was “inactive”.

`Cc1ncoc1C(=O)N1CCCC(C(=O)c2ccc3c4c(cccc24)CC3)C1` (stereo unspecified): the Potency entry was “inactive”. For `CCOc1ccc(NS(=O)(=O)c2ccc(C)c(C(N)=O)c2)cc1`, the Potency entry was “inactive”. For the compound `CCOc1ccc2nc(NC(=O)CSc3nc4c(c(=O)n(C)c(=O)n4C)n3CC)sc2c1`, the Potency result was “inactive”. In the case of `CCOCc1nnc(NC(=O)CSc2ccc(C)cc2)s1`, the Potency result was “inactive”.

Take `CCOc1cc(NC(=S)NCCCOC)c(OCC)cc1NC(=O)c1ccco1`: the Potency is 20 µM (active). On to `CCCn1c(C(C)Nc2nc(-c3ccc(C)cc3)cs2)nc2cc(Cl)c(N3CCCCC3)cc21` (stereo unspecified), for which the Potency was 7.08 µM (active). In the case of `COc1ccccc1-c1sc2ccccc2c1-c1ccc(C(C)=O)cc1`, the Potency entry is “inactive”. In the case of `CCOc1ccc(-c2nnc(-c3ccco3)o2)cc1`, the Potency was 15.8 µM (active).

For the compound `CC(NC(=O)C(=O)Nc1nccs1)c1ccccc1` (stereo unspecified), the Potency entry was “inactive”.

For `COc1cccc(C(O)c2nc3ccccc3n2C)c1` (stereo unspecified), the Potency result is “inactive”.

Consider `O=S(=O)(NC1CC1)c1ccc(Cl)cc1`, for which the activity change, negative = inhibition is 30.8% [at 1.91 µM] (inactive). For the compound `CC(=O)c1ccc(NC(=O)c2ccc(-n3cncn3)c([N+](=O)[O-])c2)cc1`, the Potency entry is “inactive”. In the case of `O=C(C1CC(=O)N(C2CCCCC2)C1)N1CCN(c2ccccc2)CC1` (stereo unspecified), the Potency result was “inactive”. The same measure, in the same setting: in the case of `COc1ccc(OC)c(CCNC(=O)c2nn(C)c3c2CS(=O)(=O)c2ccccc2-3)c1` it was “inactive”; in that of `CCOCCCN1C(=O)C2C(C(=O)Nc3ccc(OCC)cc3)C3C=CC2(O3)C1C(=O)NC1CCCCC1` (stereo unspecified), “inactive”; in that of `O=C(c1ccco1)N(Cc1nc2ccccc2c(=O)[nH]1)C1CCCC1`, 1.58 µM (active). On to `Cc1ccc2[nH]c(=O)c(CC(=O)O)c(-c3ccccc3)c2c1`, for which the Potency entry is “inactive”. Take `O=C(c1ccc(S(=O)(=O)N2CCCC2)cc1)N1CCN(c2ccccc2F)CC1`: the Potency result was “inactive”. Still for that read-out and setting: the entry for `Cc1ccc(NC(=O)CSc2nnc(CNC(=O)c3ccccc3F)o2)cc1Cl` is “inactive”; for `CCN1C(=NCCc2cccnc2)N[C@@H](c2ccccc2)C(C(=O)OC)=C1C` it is “inactive”. For `CNC(=S)NNC(=O)c1ccc(N(C)C)cc1`, the Potency entry was “inactive”. The same measure, in the same setting: the figure for `Cc1cc(C)c([N+](=O)[O-])cc1-c1ccc(/C=N/NC(=O)c2nonc2N)o1` is 11.2 µM (active); for `O=C(NC1CCCCC1)c1ccc2c(=O)n(CC3CCCO3)c(=O)[nH]c2c1` (stereo unspecified) it is “inactive”. For `CCc1nnc(NC(=O)C2CCCN2S(=O)(=O)c2ccccc2)s1` (stereo unspecified), the Potency entry is “inactive”. As to `O=C(CSCc1ccccc1)N1CCc2ccccc21`, the Potency result was “inactive”.

For the compound `C/C(=N\NC(N)=S)c1ccncc1`, the Potency entry is “inactive”. Take `CCc1ccccc1NC(=S)Nc1cc(OC)c(NC(=O)C(C)C)cc1OC`: the activity change, negative = inhibition is -14.6% [at 1.91 µM] (inactive). Regarding `O=C(N/N=C\c1cccc(Br)c1)c1ccccc1-n1cccc1`, the Potency result was “inactive”.

Turning to `Nc1cc(N)nc(SCc2cccc(F)c2)n1`, the Potency result was “inactive”.

For `CCC(=O)c1ccc(OCC(=O)Nc2ccc3nc(C)sc3c2)cc1`, the Potency entry is “inactive”. Regarding `O=C(O)c1ccc(/C=N/NC(=O)c2ccc(Br)cc2)cc1`, the Potency result is “inactive”. As for `COc1ccc(-c2csc3nc(-c4ccccc4F)oc(=O)c23)cc1OC`, the Potency is 11.2 µM (active). Turning to `COc1cc2c(cc1OC)CN(CC(=O)Nc1ccc(F)cc1)CC2`, the Potency entry was “inactive”. On to `CN(C)S(=O)(=O)c1cc(NC(=O)CN2C(=O)NC3(CCCc4ccccc43)C2=O)ccc1Cl` (stereo unspecified), for which the Potency result is “inactive”. With `O=C(Nc1ccc(N2CCCC2=O)cc1)c1cncc(Br)c1`, the Potency result is “inactive”. Take `Cc1ccc(CNC(=O)c2c(-c3ccccc3)noc2C)cc1`: the Potency result is “inactive”. `COc1cc(Cl)ccc1OCc1cc(C(=O)N2CC[C@@H]3CCCC[C@H]3C2)no1`: the Potency entry is “inactive”. Consider `Cc1cc(NC(=O)CCC2COc3ccccc3O2)no1` (stereo unspecified), for which the Potency result was “inactive”. On to `O=C(NC1CCN(Cc2ccccc2)CC1)c1c(F)cccc1F`, for which the Potency entry is “inactive”. Still for that read-out and setting: in the case of `O=C(CN(C(=O)c1csnn1)c1cccc(Cl)c1)NC1CCCC1` it was “inactive”. Take `COc1ccc(NC(=O)CCC(=O)Nc2cc(OC)c(NC(=O)c3ccco3)cc2OC)c(OC)c1`: the Potency result is “inactive”. As to `O=C1/C(=C\c2ccsc2)NC(=S)N1c1ccccc1`, the Potency was 7.08 µM (active).

In the case of `Nc1nc(CC(=O)CSc2ccc(Cl)cc2)nc(Nc2ccc(F)cc2)n1`, the Potency is 14.1 µM (active). Turning to `O=C(c1ccc(CS(=O)(=O)c2ccccc2)o1)N1CCN(c2ccccc2)CC1`, the Potency result is “inactive”. For `COc1cc2c(cc1OC)C(c1cccc([N+](=O)[O-])c1)=NCC2`, the Potency result was “inactive”. Consider `CC1=NN(Cc2ccccc2)C(=O)/C1=C/c1ccc(N(C)C)cc1`, for which the Potency entry was “inactive”. The same measure, in the same setting: in the case of `Cc1cc(C)nc(NC2=NCC(=O)N2c2ccc(Cl)cc2)n1` it was 0.224 µM (active). Same read-out and setting: in the case of `CC(=O)C1=C(O)C(=O)N(c2ccc(Br)cc2)C1c1ccc([N+](=O)[O-])cc1` (stereo unspecified) it was “inactive”; in that of `O=C(c1n[nH]c2c1CCC2)N1CCCC(Nc2cccc(F)c2)C1` (stereo unspecified), “inactive”. Turning to `COCCNc1ncnc2c1nc1n2CCCC1`, the Potency entry is “inactive”.

`CC(NC(=O)c1cc2cc(Cl)ccc2oc1=N)c1ccccc1` (stereo unspecified): the Potency result was “inactive”. Regarding `O=C(N/N=C/c1cccc(OC(=O)c2ccc([N+](=O)[O-])cc2)c1)c1cccnc1`, the Potency entry was “inactive”.

As for `CC(C(=O)NCCc1ccc(S(N)(=O)=O)cc1)N1C(=O)CC(C)(C)Sc2ccccc21` (stereo unspecified), the Potency result was “inactive”. On to `Cc1cc(C)n(CCC(=O)N2CCN(S(=O)(=O)c3ccc(C)c(C)c3)CC2)n1`, for which the Potency result is “inactive”. For `COc1ccc(CCNC(=O)c2cnc(Cl)c(Cl)c2)cc1`, the Potency entry was “inactive”. For the compound `Cc1ccc(NC(=S)Nc2ncccc2C)c(C)c1`, the Potency was 4.47 µM (active). On to `O=C(CNC(=O)c1ccc(Br)o1)Nc1ccccc1`, for which the Potency result is “inactive”.

Turning to `CCOc1cc(/C=N/n2cnnc2)c(Br)cc1O`, the Potency is 7.08 µM (active). Regarding `Cn1c(CNC(=O)C(C)(C)C)nc2ccccc21`, the activity change, negative = inhibition was 20.1% [at 0.365 µM] (inactive). As for `NS(=O)(=O)c1ccc(CCNC(=O)c2nc(CS(=O)(=O)c3ccc(Cl)cc3)no2)cc1`, the Potency entry was “inactive”. Take `COc1ccc(NC(=O)c2cc(-c3ccc(C)cc3)on2)cc1`: the Potency result is “inactive”.

For the compound `CCCC(=O)N(CCc1ccccc1)Cc1nc2ccccc2c(=O)[nH]1`, the Potency entry was “inactive”. As to `Cc1ccccc1-c1ccc(C(=O)O)s1`, the Potency result was “inactive”.

For `COc1cc(OC)c(S(=O)(=O)Nc2ccccc2C(=O)O)cc1S(=O)(=O)Nc1ccccc1C(=O)O`, the Potency entry is “inactive”. On the same count and under the same terms, in the case of `Cc1cc2ccccc2n1CCC(=O)O` it was “inactive”; in that of `Cc1ccc(NS(=O)(=O)c2c(C)[nH]c(C)c2C(=O)N2CCCCC2)c(C)c1`, “inactive”; in that of `COc1ccccc1C(=O)NC(=S)NC12CC3CC(CC(C3)C1)C2`, “inactive”. Turning to `Cc1ccc(-c2nc(CS(=O)(=O)CC(=O)NCc3ccc4c(c3)OCO4)c(C)o2)cc1`, the Potency entry is “inactive”.

Regarding `O=C(Nc1ccccc1F)c1ccccc1-c1ccccc1`, the Potency result was “inactive”. For `CC1=NN(C(=O)c2ccccc2Br)C(O)(c2cccnc2)C1` (stereo unspecified), the Potency is 5.62 µM (active). On to `COc1ccc(S(=O)(=O)NNC(=O)Nc2ccc(C)cc2)c(OC)c1`, for which the Potency result was “inactive”. On to `CCOc1ccc(NC(=S)N2CCCCCC2)cc1`, for which the Potency was 7.08 µM (active). On to `c1ccc(-c2cc(-c3nnc4sc(-c5ccccn5)nn34)[nH]n2)cc1`, for which the Potency entry is “inactive”. Still for that read-out and setting: the figure for `COc1ccccc1CNc1ncnc2ccc(-c3c(C)noc3C)cc12` is 5.01 µM (active); for `COC(=O)c1cc(OC)c(OC)cc1NC(=O)CSc1ccc(C)cc1` it is “inactive”; for `O=C(Cc1csc(Nc2nc(=S)[nH]c3ccccc23)n1)NCCCN1CCN(c2cccc(Cl)c2)CC1` it is 2.51 µM (active).

Take `CCCC1CCC(=NNC(=S)NCCc2ccccc2)CC1` (stereo unspecified): the Potency was 5.01 µM (active).

As to `COc1ccccc1S(=O)(=O)c1c(C)cc(C)[nH]c1=O`, the Potency result was “inactive”. On the same count and under the same terms, in the case of `COc1cc(C2C(C(=O)c3ccco3)=C(O)C(=O)N2c2cc(C)on2)ccc1OCc1ccccc1` (stereo unspecified) it was “inactive”; in that of `N=C1C(c2nc3ccccc3s2)=C(O)CN1NC(=O)c1ccc([N+](=O)[O-])cc1`, 2.82 µM (active); in that of `CCn1c(SCC(=O)Nc2nc3ccc(OC)cc3s2)nnc1-c1ccoc1C`, “inactive”. In the case of `O=C(Cc1ccc([N+](=O)[O-])cc1)Nc1ccc(C(=O)N2CCOCC2)cc1`, the Potency entry was “inactive”. `CC1Cc2cc(/C(O)=C3\C(=O)C(=O)N(Cc4cccnc4)C3c3ccccc3F)ccc2O1` (stereo unspecified): the Potency entry was “inactive”.

As to `COCC1CCN(C(=O)C2CCC(=O)N(Cc3cccc(C(F)(F)F)c3)C2)CC1` (stereo unspecified), the Potency entry was “inactive”. `COc1ccccc1OC(C)C(=O)Nc1ccc(S(=O)(=O)Nc2nccs2)cc1` (stereo unspecified): the Potency entry was “inactive”. With `O=C(Cn1cnc2ccccc21)Nc1ccccc1-c1ccccc1`, the Potency result was “inactive”. Turning to `Cn1c(=O)c2c(SCC(=O)NCC3CCCO3)nc(CC(C)(C)C)nc2n(C)c1=O` (stereo unspecified), the Potency result was “inactive”.

Regarding `COc1cccc(CNn2cn[nH]c2=S)c1OCc1ccccc1`, the Potency is 2.51 µM (active). As for `COc1ccc(N(CC(=O)Nc2cc(OC)cc(OC)c2)S(=O)(=O)c2c(C)n[nH]c2C)cc1`, the Potency result was “inactive”. In the case of `COc1ccccc1NC(=O)c1ccc2nc(N3C(=O)CCC3=O)sc2c1`, the Potency result is “inactive”. On to `CCc1cc(-c2n[nH]c(=S)n2CC(C)C)cs1`, for which the Potency is 2.51 µM (active). Turning to `CC(C)=CCCC(C)CN1CCC(n2nccc2NC(=O)c2ccccc2)CC1` (stereo unspecified), the Potency result is “inactive”.
